From publication PMC7862700, “An all-to-all approach to the identification of sequence-specific readers for epigenetic DNA modifications on cytosine” come the findings set out here.

What all share (experiment): DAPPL (digital affinity profiling via proximity ligation, sequencing); 10 mM Tris-HCl pH 7.5, 50 mM NaCl, 1 mM DTT, 4% glycerol, room temperature, 30 min; GST-TFs on glutathione beads, 16-mer random dsDNA library, 0.1% formaldehyde crosslink after washing; high values mean tight binding
Test [1] addresses T1, FLI1 (Homo sapiens, UniProt Q01543 1-452).
T1 sequence: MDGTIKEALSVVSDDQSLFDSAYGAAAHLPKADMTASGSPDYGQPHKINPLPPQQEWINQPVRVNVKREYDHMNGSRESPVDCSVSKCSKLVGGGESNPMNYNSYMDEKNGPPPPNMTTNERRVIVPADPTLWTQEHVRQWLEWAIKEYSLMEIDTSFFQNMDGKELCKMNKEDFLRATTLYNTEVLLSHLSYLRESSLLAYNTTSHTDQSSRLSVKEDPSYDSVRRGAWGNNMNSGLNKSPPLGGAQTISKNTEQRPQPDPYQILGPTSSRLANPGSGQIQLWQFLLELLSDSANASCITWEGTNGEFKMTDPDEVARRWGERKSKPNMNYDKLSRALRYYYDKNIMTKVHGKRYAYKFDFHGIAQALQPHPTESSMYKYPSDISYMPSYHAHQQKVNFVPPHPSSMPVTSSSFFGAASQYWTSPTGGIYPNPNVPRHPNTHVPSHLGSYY
As to conditions: protein: recombinant; tags: N-terminal GST; dsDNA, one strand shown. Put shortly:
(§1)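 Pools of DNA-barcoded human transcription factors, expressed in yeast as GST fusions on glutathione beads and combined with a tag-only sample, were incubated with 200 nmole of a 16-mer random double-stranded DNA library. Incubation took 30 min at room temperature in Tris/NaCl/DTT/glycerol buffer and was followed by washing, 0.1% formaldehyde crosslinking, proximity ligation (BsaI/T4 ligase, 1 h, 37 °C), PCR amplification and sequencing on an Illumina NextSeq500. Binding signal is the ratio of a hexamer's read frequency for a factor to its frequency for the tag-only sample.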

The target of test [2] is T2, ELK1 (Homo sapiens, UniProt P19419 1-428).
T2 sequence: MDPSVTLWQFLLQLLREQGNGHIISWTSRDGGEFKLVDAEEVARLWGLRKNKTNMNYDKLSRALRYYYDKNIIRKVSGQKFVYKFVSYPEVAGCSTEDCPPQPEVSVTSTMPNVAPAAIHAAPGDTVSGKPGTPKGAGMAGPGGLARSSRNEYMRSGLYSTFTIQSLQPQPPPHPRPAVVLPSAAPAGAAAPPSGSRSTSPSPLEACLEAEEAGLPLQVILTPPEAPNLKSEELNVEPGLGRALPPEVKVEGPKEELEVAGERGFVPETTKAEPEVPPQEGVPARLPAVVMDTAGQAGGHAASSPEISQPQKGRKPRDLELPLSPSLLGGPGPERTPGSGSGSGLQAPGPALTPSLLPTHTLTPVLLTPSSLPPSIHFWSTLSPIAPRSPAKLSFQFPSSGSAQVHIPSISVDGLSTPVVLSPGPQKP
As to conditions: protein: recombinant; tags: N-terminal GST; dsDNA, one strand shown. Put shortly:
as §1

Test [3] concerns the target T3, GABPA (Homo sapiens, UniProt Q06546 1-454).
T3 sequence: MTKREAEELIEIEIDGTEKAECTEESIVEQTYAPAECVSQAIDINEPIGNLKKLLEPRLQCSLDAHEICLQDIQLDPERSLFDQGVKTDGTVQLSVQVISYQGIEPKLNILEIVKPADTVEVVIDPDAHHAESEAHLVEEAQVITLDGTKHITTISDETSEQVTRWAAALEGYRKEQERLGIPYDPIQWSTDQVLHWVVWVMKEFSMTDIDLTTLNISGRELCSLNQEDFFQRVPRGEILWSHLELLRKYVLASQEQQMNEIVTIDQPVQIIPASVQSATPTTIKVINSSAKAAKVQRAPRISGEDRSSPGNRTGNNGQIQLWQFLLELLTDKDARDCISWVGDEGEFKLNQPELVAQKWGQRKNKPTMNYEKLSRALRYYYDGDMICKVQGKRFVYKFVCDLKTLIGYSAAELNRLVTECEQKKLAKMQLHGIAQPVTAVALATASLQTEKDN
The settings on record: protein: recombinant; tags: N-terminal GST; dsDNA, one strand shown. The essentials: as §1

Test [4] deals with T4, ERG (Homo sapiens, UniProt P11308 1-479).
T4 sequence: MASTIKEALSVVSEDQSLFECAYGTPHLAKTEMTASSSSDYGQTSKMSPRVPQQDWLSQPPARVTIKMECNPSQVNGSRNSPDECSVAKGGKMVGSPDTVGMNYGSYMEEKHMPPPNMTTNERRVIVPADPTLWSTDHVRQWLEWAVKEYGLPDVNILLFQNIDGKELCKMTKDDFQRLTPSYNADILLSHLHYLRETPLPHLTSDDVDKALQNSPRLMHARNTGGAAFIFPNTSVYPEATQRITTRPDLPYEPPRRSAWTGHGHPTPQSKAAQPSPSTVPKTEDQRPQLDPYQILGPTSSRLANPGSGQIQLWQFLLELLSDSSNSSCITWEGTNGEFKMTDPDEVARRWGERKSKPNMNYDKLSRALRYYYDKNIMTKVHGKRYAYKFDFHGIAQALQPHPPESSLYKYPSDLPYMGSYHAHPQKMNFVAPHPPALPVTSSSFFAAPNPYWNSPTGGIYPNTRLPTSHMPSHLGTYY
The settings on record: protein: recombinant; tags: N-terminal GST; dsDNA, one strand shown. The essentials: as §1

In test [5] the target is ELF1 (Homo sapiens, UniProt P32519 1-619). As to conditions: protein: recombinant; tags: N-terminal GST; dsDNA, one strand shown. Put shortly: as §1
In test [6] the target is T5, EHF (Homo sapiens, UniProt Q9NZC4 1-300).
T5 sequence: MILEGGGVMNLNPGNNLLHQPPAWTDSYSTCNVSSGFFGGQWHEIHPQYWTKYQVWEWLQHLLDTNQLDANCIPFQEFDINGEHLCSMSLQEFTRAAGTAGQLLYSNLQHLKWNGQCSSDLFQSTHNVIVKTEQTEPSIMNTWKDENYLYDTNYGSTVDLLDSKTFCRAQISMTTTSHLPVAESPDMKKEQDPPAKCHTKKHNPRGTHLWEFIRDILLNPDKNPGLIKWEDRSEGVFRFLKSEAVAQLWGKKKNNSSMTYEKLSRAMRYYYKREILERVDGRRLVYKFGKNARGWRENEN
As to conditions: protein: recombinant; tags: N-terminal GST; dsDNA, one strand shown. The essentials:
as §1

For test [7], the target named is SPI1 (Homo sapiens, UniProt P17947 1-270). As to conditions: protein: recombinant; tags: N-terminal GST; dsDNA, one strand shown. Put shortly: as §1
In test [8] the target is SPIB (Homo sapiens, UniProt Q01892 1-262). The settings on record: protein: recombinant; tags: N-terminal GST; dsDNA, one strand shown. Put shortly:
as §1

Test [9] concerns the target T6, ELK3 (Homo sapiens, UniProt P41970 1-407).
T6 sequence: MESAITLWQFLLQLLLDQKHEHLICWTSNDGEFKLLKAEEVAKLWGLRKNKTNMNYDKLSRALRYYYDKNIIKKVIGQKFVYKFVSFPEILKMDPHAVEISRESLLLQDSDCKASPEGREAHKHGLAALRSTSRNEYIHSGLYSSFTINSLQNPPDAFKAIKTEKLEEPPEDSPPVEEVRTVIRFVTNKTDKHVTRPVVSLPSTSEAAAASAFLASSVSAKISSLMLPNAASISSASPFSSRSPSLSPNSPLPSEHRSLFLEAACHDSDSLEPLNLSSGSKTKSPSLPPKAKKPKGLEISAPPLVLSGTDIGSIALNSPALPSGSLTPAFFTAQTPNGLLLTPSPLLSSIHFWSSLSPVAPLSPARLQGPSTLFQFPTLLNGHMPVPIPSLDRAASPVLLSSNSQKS
As to conditions: protein: recombinant; tags: N-terminal GST; dsDNA, one strand shown. Put shortly:
as §1

Test [10] addresses T7, FEV (Homo sapiens, UniProt Q99581 1-238).
T7 sequence: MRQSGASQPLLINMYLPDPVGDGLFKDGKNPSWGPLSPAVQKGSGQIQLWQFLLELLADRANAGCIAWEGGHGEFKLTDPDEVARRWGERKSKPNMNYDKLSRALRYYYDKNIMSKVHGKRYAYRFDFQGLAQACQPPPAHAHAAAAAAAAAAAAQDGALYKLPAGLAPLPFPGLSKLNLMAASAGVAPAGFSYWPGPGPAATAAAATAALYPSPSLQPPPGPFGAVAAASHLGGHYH
As to conditions: protein: recombinant; tags: N-terminal GST; dsDNA, one strand shown. The essentials:
as §1

For test [11], the target named is ETV5 (Homo sapiens, UniProt P41161 1-510). The settings on record: protein: recombinant; tags: N-terminal GST; dsDNA, one strand shown. Put shortly:
as §1

Test [12] deals with HSF1 (Homo sapiens, UniProt Q00613 1-529). As to conditions: protein: recombinant; tags: N-terminal GST; chain copies: 3; dsDNA, one strand shown. The essentials:
as §1

For test [13], the target named is T8, SPIC (Homo sapiens, UniProt Q8N5J4 1-248).
T8 sequence: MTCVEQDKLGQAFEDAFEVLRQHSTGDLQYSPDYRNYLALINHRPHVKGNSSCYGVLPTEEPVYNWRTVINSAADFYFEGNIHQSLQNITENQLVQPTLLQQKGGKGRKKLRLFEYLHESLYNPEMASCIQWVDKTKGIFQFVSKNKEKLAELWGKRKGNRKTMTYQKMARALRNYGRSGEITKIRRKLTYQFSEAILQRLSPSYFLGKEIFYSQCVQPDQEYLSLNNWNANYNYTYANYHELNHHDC
The settings on record: protein: recombinant; tags: N-terminal GST; dsDNA, one strand shown. Put shortly: as §1

Test [14] deals with ELF4 (Homo sapiens, UniProt Q99607 1-663). As to conditions: protein: recombinant; tags: N-terminal GST; dsDNA, one strand shown. Put shortly:
as §1

Test [15] deals with T9, ELK4 (Homo sapiens, UniProt P28324-2 1-405).
T9 sequence: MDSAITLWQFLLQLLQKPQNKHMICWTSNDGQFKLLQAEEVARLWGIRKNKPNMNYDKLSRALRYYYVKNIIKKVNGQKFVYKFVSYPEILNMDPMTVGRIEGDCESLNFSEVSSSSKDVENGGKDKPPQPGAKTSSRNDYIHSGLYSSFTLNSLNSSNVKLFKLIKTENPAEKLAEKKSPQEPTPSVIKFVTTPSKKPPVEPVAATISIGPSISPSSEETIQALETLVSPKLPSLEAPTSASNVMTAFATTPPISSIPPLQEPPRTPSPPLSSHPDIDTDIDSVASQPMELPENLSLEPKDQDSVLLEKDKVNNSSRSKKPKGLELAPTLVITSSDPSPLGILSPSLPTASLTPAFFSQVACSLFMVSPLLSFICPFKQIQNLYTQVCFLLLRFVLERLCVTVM
The settings on record: protein: recombinant; tags: N-terminal GST; dsDNA, one strand shown. The essentials: as §1

The target of test [16] is T10, ETV2 (Homo sapiens, UniProt O00321 1-342).
T10 sequence: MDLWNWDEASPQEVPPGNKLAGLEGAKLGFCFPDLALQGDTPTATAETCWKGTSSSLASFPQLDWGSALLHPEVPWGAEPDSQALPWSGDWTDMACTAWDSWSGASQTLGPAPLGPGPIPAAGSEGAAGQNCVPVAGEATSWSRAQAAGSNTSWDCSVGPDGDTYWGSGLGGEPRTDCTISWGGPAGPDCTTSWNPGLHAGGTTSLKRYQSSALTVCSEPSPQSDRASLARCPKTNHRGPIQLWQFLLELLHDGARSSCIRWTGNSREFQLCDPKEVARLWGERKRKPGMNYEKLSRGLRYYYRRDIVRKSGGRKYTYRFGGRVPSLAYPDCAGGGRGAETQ
The settings on record: protein: recombinant; tags: N-terminal GST; dsDNA, one strand shown. Put shortly: as §1

Test [17] deals with T11, ELF3 (Homo sapiens, UniProt P78545 1-371).
T11 sequence: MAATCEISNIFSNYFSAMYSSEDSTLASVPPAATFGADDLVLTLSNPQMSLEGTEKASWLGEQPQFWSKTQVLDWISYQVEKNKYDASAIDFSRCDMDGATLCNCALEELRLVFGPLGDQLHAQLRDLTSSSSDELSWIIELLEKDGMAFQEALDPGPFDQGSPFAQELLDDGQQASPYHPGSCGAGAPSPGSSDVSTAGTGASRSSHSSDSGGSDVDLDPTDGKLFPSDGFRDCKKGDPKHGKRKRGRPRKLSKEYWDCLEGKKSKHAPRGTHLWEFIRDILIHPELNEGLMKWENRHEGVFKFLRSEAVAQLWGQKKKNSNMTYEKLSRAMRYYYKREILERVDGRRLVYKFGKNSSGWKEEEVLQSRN
As to conditions: protein: recombinant; tags: N-terminal GST; dsDNA, one strand shown. Put shortly: as §1

The target of test [18] is CRX (Homo sapiens, UniProt O43186 1-299). As to conditions: protein: recombinant; tags: N-terminal GST; dsDNA, one strand shown. Put shortly: as §1
Test [19] addresses ETV1 (Homo sapiens, UniProt P50549 1-477). As to conditions: protein: recombinant; tags: N-terminal GST; dsDNA, one strand shown. Put shortly: as §1

Chain of ETV5 (P41161 whole entry): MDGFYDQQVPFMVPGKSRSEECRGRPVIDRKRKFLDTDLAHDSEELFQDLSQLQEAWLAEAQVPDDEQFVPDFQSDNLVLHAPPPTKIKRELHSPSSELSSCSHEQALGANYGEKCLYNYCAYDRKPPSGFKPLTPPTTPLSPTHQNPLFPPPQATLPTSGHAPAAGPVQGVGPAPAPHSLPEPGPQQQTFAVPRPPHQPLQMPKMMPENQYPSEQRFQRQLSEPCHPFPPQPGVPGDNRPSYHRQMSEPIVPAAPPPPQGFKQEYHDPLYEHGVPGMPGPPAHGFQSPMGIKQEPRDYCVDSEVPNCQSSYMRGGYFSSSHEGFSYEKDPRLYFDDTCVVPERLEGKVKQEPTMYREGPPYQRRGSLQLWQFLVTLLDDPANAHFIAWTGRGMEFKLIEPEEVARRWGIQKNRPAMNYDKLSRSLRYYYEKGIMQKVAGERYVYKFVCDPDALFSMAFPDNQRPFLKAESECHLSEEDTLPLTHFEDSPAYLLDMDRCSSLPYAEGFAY
Chain of ELF4 (Q99607 whole entry): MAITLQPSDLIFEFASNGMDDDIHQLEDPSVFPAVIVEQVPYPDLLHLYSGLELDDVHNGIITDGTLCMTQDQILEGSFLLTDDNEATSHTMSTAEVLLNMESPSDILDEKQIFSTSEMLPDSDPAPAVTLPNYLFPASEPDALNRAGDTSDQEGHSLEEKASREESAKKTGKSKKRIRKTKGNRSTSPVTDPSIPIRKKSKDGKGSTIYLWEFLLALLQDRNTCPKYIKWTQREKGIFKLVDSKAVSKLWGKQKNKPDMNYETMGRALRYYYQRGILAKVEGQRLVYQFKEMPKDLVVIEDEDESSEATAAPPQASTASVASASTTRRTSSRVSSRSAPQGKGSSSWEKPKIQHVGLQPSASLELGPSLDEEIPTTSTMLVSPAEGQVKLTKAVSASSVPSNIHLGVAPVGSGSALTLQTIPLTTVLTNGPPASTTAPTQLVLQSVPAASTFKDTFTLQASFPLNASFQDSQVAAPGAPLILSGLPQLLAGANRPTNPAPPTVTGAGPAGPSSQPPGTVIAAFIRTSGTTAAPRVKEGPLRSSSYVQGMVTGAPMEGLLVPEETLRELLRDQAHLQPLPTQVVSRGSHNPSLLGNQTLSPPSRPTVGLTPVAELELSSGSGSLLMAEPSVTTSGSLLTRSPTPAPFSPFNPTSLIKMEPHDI
Chain of HSF1 (Q00613 whole entry): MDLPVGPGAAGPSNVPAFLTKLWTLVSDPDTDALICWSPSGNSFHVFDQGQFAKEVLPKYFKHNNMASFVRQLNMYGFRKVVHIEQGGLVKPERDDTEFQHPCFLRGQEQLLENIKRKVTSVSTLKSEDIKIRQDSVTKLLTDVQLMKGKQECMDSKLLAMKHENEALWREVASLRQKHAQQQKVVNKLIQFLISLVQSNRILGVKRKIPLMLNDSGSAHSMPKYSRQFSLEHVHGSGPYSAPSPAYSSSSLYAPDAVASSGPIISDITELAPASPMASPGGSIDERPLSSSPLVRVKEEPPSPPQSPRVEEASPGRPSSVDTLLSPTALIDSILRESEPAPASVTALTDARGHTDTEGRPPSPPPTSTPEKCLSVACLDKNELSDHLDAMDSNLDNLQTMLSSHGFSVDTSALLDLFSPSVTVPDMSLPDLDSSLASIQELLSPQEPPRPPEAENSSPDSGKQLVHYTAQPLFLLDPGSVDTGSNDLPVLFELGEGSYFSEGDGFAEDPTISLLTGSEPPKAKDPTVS
Chain of ELF1 (P32519 whole entry): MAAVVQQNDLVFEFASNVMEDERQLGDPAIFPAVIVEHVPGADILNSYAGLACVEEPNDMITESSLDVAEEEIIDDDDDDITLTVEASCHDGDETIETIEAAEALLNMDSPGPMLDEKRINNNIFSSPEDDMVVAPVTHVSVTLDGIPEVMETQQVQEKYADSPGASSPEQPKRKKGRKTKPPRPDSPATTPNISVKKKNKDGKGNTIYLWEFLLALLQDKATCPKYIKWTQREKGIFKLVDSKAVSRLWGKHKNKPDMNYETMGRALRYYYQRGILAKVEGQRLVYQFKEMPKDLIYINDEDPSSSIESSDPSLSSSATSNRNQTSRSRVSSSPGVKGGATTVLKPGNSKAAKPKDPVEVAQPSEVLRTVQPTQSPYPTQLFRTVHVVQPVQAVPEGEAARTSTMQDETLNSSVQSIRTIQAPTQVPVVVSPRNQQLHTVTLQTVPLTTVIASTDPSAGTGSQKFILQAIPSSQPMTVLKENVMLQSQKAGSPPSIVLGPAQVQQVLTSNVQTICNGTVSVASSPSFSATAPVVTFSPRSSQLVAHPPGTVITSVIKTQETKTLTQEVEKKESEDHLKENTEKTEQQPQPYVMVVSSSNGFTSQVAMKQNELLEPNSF
Chain of CRX (O43186 whole entry): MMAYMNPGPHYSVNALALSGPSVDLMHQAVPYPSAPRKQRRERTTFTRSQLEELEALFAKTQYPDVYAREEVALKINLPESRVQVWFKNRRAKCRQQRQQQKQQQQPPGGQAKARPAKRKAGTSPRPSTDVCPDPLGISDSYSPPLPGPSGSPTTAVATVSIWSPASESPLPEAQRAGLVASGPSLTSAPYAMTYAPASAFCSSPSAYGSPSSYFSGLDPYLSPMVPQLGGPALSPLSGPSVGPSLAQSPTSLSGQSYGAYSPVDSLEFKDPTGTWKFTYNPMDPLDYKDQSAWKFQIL
Chain of ETV1 (P50549 whole entry): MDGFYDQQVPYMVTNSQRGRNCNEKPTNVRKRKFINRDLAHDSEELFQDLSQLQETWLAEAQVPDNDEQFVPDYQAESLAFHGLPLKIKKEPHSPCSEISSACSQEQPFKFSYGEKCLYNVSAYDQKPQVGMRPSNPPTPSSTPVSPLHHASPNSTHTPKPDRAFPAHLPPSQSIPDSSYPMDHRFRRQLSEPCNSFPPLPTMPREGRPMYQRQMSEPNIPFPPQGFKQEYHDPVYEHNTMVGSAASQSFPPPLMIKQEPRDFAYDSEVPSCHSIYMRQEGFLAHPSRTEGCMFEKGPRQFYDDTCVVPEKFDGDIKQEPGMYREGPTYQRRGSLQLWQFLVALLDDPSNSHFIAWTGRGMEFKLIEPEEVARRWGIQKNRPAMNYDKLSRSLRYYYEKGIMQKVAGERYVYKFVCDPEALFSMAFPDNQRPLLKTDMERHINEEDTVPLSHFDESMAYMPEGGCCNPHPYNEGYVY
Chain of SPIB (Q01892 whole entry): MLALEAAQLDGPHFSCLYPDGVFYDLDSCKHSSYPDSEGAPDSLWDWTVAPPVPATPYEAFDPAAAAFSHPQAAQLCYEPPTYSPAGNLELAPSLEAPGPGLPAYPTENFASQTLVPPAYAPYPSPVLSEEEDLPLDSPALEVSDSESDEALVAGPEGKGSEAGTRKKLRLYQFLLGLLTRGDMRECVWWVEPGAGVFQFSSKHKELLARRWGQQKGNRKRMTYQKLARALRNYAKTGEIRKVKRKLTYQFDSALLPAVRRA

With TTCGCA, the binding signal in test [1] is 1.23 fold enrichment (6-mer frequency, TF over GST control); in test [2], 1.36 fold enrichment (6-mer frequency, TF over GST control); in test [3] it was 1.33 fold enrichment (6-mer frequency, TF over GST control); in test [4], 1.29 fold enrichment (6-mer frequency, TF over GST control); in [5], 1.27 fold enrichment (6-mer frequency, TF over GST control); in test [6] it was 1.34 fold enrichment (6-mer frequency, TF over GST control). In addition, the binding signal in test [7] was 1.32 fold enrichment (6-mer frequency, TF over GST control); in [8], 1.46 fold enrichment (6-mer frequency, TF over GST control); in [9], 1.25 fold enrichment (6-mer frequency, TF over GST control); in [10], 1.4 fold enrichment (6-mer frequency, TF over GST control); in [11], 1.15 fold enrichment (6-mer frequency, TF over GST control); in [12], 1.31 fold enrichment (6-mer frequency, TF over GST control). Besides, the binding signal in test [13] is 1.32 fold enrichment (6-mer frequency, TF over GST control); in [14] it was 1.26 fold enrichment (6-mer frequency, TF over GST control); in test [15] it was 1.2 fold enrichment (6-mer frequency, TF over GST control); in test [16], 1.34 fold enrichment (6-mer frequency, TF over GST control); in test [17] it was 1.11 fold enrichment (6-mer frequency, TF over GST control); in test [18], 1.28 fold enrichment (6-mer frequency, TF over GST control). Besides, the binding signal in test [19] is 1.32 fold enrichment (6-mer frequency, TF over GST control).
